Consider 54 compounds from ChEMBL document CHEMBL4808148, “HDAC6 screening dataset using tau-based substrate in an enzymatic assay yields selective inhibitors and activators” (2021).

Assay [1] addresses T1, Protein deacetylase HDAC6 (Homo sapiens) (UniProt Q9UBN7).
T1 sequence (whole entry): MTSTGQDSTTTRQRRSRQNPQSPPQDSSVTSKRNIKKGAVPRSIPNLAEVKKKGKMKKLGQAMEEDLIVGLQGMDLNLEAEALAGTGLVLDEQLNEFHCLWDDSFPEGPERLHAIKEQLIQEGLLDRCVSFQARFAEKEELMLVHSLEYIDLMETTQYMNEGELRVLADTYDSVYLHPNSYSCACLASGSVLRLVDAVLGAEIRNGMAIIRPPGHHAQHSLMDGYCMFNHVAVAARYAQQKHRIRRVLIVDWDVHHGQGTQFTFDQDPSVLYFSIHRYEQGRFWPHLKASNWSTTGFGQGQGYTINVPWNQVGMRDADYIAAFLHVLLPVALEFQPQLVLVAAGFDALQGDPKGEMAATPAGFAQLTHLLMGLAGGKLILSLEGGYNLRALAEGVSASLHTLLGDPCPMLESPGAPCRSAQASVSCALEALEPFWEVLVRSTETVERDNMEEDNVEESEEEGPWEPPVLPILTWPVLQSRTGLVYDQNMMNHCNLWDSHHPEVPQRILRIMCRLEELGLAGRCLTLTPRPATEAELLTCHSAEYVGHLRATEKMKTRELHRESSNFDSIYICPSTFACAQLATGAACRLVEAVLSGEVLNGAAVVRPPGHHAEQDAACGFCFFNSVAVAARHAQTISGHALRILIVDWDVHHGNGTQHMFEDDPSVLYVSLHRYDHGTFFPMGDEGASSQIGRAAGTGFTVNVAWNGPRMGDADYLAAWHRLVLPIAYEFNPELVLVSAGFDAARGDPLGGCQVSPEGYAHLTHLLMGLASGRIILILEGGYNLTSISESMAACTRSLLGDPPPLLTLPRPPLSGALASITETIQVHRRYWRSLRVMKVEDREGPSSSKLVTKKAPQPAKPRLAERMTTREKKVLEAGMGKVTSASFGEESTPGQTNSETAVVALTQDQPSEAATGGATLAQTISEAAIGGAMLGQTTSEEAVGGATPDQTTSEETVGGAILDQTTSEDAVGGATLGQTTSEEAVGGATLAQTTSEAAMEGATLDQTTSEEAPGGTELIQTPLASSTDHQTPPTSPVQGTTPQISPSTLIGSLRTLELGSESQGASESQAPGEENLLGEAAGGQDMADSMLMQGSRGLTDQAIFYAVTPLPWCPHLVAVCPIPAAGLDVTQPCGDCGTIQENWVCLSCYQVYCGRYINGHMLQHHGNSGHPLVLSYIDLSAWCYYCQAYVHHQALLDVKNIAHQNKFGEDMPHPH
The settings on record: at 10 µM.

Assay [2] concerns the target Protein deacetylase HDAC6 (Homo sapiens) (UniProt Q9UBN7). The settings on record: at 10 µM. This is another data set of the same source.

In all, about 5,600 compounds went through this assay and about 150 (2.7%) showed an effect of 50% or more. Shown is part of a subset that was picked to be rich in strong results.

For `COCCOCCOc1ccc(C2=N[C@@](C)(C(=O)O)CS2)c(O)c1`, in assay [1], the inhibition is -6.58%. The same measure, in the same setting: the figure for `N#Cc1c(N)nc(SCc2csc(-c3ccc(Cl)cc3)n2)c(C#N)c1-c1ccc(OCCO)cc1` is 2.06%. As to `C=CC(=O)O`, the inhibition in assay [1] was determined as 0.87%. On the same count and under the same terms, the figure for `Cc1ccc(C(=O)Cn2c3c(sc2=N)CCCC3)cc1` is 85.8%.

Turning to `COc1cccc(N2CCN(C3=Nc4c(F)cccc4[C@H](CC(=O)O)N3c3cc(C(F)(F)F)ccc3OC)CC2)c1`, the inhibition in assay [1] amounted to -7.43%. The same measure, in the same setting: the figure for `COC(=O)Nc1nc2cc(C(=O)c3ccccc3)ccc2[nH]1` is 6.52%; for `CC1(C)Oc2ccc(C#N)cc2[C@H](N(Cc2ncc[nH]2)c2ccc(Cl)cc2)[C@H]1O` it is 5.57%; for `O=C1Nc2cc(Br)ccc2/C1=C1/Nc2ccccc2/C1=N\O` it is 2.55%. On the same count and under the same terms, under `Cc1[nH]c(/C=C2\C(=O)Nc3ccccc32)c(C)c1CCC(=O)O` stands 8.55%.

On to `c1ccc(-c2n[nH]c3c2oc2ccccc23)cc1`, for which the inhibition in assay [1] worked out at 70.2%. On the same count and under the same terms, the figure for `O=C(Cc1ccc(-c2ccccc2)cc1)Nc1ccccn1` is 44.2%; for `Cc1nc(C#Cc2ccnc(Cl)c2)c(C)n1-c1ccc(F)cc1` it is -3.13%. Still for that read-out and setting: the figure for `COc1cc2nc(C3CC3)nc(N3CCN(c4ccccc4OC)CC3)c2cc1OC` is 0%; for `CC(=O)OC1C[C@H]2C(C)(C)C(=O)C=C[C@]2(C)[C@H]2CC[C@@]3(C)[C@H](c4ccoc4)OC(=O)[C@H]4O[C@]43[C@]12C` (some centres undefined) it is -9.28%; for `CN1CCc2c(c3ccccc3n2Cc2ccc(C(=O)NO)cc2)C1` it is 97%. Still for that read-out and setting: under `Cc1cc(=O)oc2cc(O)ccc12` stands -0.81%; under `O=C(O)CN1CCN(CC(=O)O)CCN(CC(=O)O)CCN(CC(=O)O)CC1`, -2.86%. Turning to `CC1=NN(c2ccccc2)C(=O)C1`, the inhibition in assay [1] came to -3.47%. For the compound `COc1ccc(C(=O)c2ccc(C)cc2)c(O)c1`, the inhibition in assay [1] was 5.59%. Consider `COC[C@@H](c1ccc(C(F)(F)F)cc1)N1CCN(C2(C)CCN(C(=O)c3c(C)ncnc3C)CC2)C[C@@H]1C`, for which the inhibition in assay [1] is 6.58%. The same measure, in the same setting: the figure for `O=c1cc(-c2ccc(O)cc2)oc2cc(O)cc(O)c12` is 66.2%; for `CCCC(=O)N1CCCN(c2nc(N)c3cc(OC)c(OC)cc3n2)CC1` it is 15.5%. Same read-out and setting: under `N=C(N)NCCSSCCNC(=N)N` stands -3.98%; under `Cc1n[nH]c2ccc(-c3cncc(OC[C@@H](N)Cc4ccccc4)c3)cc12`, -5.53%. Turning to hemin, CHEMBL5308479, in assay [2], the inhibition is 13.1%. Take `NCCNc1ccc(NCCN)c2c1C(=O)c1ccncc1C2=O`: in assay [1], the inhibition is 62.5%. Consider `OC(c1ccc(-c2ccc(CN3CCN(Cc4ccncc4)CC3)cc2)c(F)c1)(C(F)(F)F)C(F)(F)F`, for which the inhibition in assay [1] was -2.34%. With `Cc1ccc2[nH]c(=O)c(C3=NN(C(=O)CCC(=O)O)C(c4ccc(Br)cc4)C3)c(-c3ccccc3)c2c1` (centres undefined), the inhibition in assay [1] turned out to be -0.13%. Same read-out and setting: under `Cc1ccc2c(N3CCN(CCc4cccc(N5CCNC5=O)c4)CC3)cccc2n1` stands -3.2%.

`CCCCNc1ncc2c(-c3ccc(CN4CCN(C)CC4)cc3)cn([C@H]3CC[C@H](O)CC3)c2n1`: the inhibition in assay [1] is 5.61%. Same read-out and setting: the figure for `CNc1cc(OC)c(C(=O)N[C@@H]2CCN(Cc3ccccc3)[C@@H]2C)cc1Cl.CNc1cc(OC)c(C(=O)N[C@H]2CCN(Cc3ccccc3)[C@H]2C)cc1Cl` is 7.84%; for `CC(C(=O)O)c1ccc(N2Cc3ccccc3C2=O)cc1` (centres undefined) it is 82.1%. `O=C(O)/C=C/c1ccc(O)c(O)c1`: in assay [1], the inhibition was -0.33%. As to `CCc1c(C(=O)Nc2cc(S(=O)(=O)N(CC)CC)ccc2O)[nH]c(C)c1C(C)=O`, the inhibition in assay [1] is -2.94%. Consider `COc1ccc2c(c1)C(C(=O)N(Cc1ccc(N(C)C)cc1)c1ccc(C(C)C)cc1)CCC2` (centres undefined), for which the inhibition in assay [1] was -3.38%. On the same count and under the same terms, the figure for `O=C(O)/C=C/c1ccc(O)cc1` is -0.48%; for `O=c1cc(-c2ccccc2)oc2cc(O)c(O)c(O)c12` it is 75.1%; for `CC(C)C[C@H](NC(=O)OCC1c2ccccc2-c2ccccc21)C(=O)O` it is -7.02%. Turning to `O=C1COc2c(CCNCCN(C(=O)CCNCCc3ccc(Cl)c(Cl)c3)C3CCCCC3)ccc(O)c2N1`, in assay [1], the inhibition was 3.6%. Still for that read-out and setting: under `O=C(/C=C/c1ccc(O)c(O)c1)O[C@H](Cc1ccc(O)c(O)c1)C(=O)O` stands 3.24%; under `CCOc1ccc(-c2ccc(Cn3c(CC(C)(C)C(=O)O)c(SC(C)(C)C)c4cc(OCc5ccc(C)cn5)ccc43)cc2)cn1`, -4.44%; under `O=C(O)CCn1c2c(c3ccccc31)C[C@H](NS(=O)(=O)c1ccc(F)cc1)CC2`, 0.51%. Same read-out and setting: under `O=c1c2ccccc2nc2n1CCc1c-2[nH]c2ccccc12` stands 7.17%; under `O=C(O)c1ccc2nc(-c3cc(Cl)cc(Cl)c3)oc2c1`, 99.2%; under `O=C(Nc1ccc(O)cc1)c1ccccc1O`, 44.6%. As for `COc1cccc(OC)c1-c1cc(C(=O)NC2(C(=O)O)C3CC4CC(C3)CC2C4)nn1-c1ccnc2cc(Cl)ccc12` (centres undefined), the inhibition in assay [1] is 0.43%. The same measure, in the same setting: the figure for `C[C@H](N)C(=O)O` is -3.75%. Consider BISMUTH SUBGALLATE, CHEMBL1592101, for which the inhibition in assay [2] is -3.52%. For the compound `COC(=O)c1ccc(O)cc1`, the inhibition in assay [1] turned out to be 11.4%. `Cc1cc(NC(=O)NCCN2CCC(O)(Cc3ccccc3)CC2)c2ccccc2n1`: the inhibition in assay [1] was found to be -3.32%. In the case of `O=S(=O)(O)c1ccc2[nH]c(-c3ccccc3)nc2c1`, the inhibition in assay [1] amounted to 94.7%. Still for that read-out and setting: under `CCS(=O)(=O)c1ccc2oc(-c3ccc4ccccc4c3)nc2c1` stands 37.2%.

As for `CC(C)(C)C(O)/C=C/c1ccc2c(c1)OCO2` (centres undefined), the inhibition in assay [1] amounted to 8.28%. On to `CN(C)C(=O)COC(=O)Cc1ccc(OC(=O)c2ccc(NC(=N)N)cc2)cc1`, for which the inhibition in assay [1] came to 96.5%.

Broadly, the inhibition is the change of the read-out against control, counted positive when it falls.
